Pf growth 96h = P. falciparum growth inhibition at 96 hour, primary screen for plastid delayed-death inhibitors; P. falciparum luciferase reporter growth, 96 h; actives 6.9% (n = 320,000); Potency, µM (series often up to 28.7 µM), usual class: inhibitors; AID 504834
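Compounds incubated with erythrocytes infected by luciferase-expressing P. falciparum (2% hematocrit, 0.05% parasitemia final) for 96 hours, 37 C in 5% CO2. Growth inhibition scored as decreased luciferase luminescence.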
HCV inhibitor = HCV inhibition | Huh7.5.1 HCVcc-Cre infection, luciferase reporter, 44 h | Potency, µM (doses to about 41.8 µM), usual class: inhibitors | actives 3.4% (n = 340,000)
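Luciferase read-out (15 sec integration) after a 15 min room-temperature substrate step quantifies HCVcc-Cre infection. Cells, 1,000 per well, had compound added 4 h post-plating, then virus at ~0.5 moi, and were cultured 44 h.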
AMA1-RON2 inh = inhibitors of Plasmodium falciparum AMA1-RON2 interaction | AlphaScreen AMA1-biotinylated RON2 peptide binding | Potency, µM (highest dose often 58.2 µM), actives largely listed as inhibitors | actives 0.2% (n = 360,000) | AID 720542; note: nearly all actives have a fitted effect of over 45% in size
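AMA1 (3D7) with his tag at 25 nM final met compounds first, then biotinylated RON2 peptide at 25 nM; detection used donor plus acceptor beads, 10 µg/mL apiece, read by AlphaScreen after 30 min at room temperature.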
Pf growth 48h = P. falciparum growth inhibition at 48 hours (one generation); AID 504832; Potency, µM (highest dose often 28.7 µM), usual class: inhibitors; actives 5.9% (n = 310,000); P. falciparum luciferase growth in erythrocytes, 48 h
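Firefly luciferase activity from engineered P. falciparum reports growth; inhibitors lower the luminescent signal. Cultures contained 2% hematocrit erythrocytes at 0.1% final parasitemia.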
Large screens that a line does not name were inactive. Compounds with a hit are over-represented: about 11% of the library has one in this group of screens. Calls come from the whole dose curve; as a rule, active = well fitted curve in the direction sought with a large enough effect; inconclusive = small, poorly fitted or top-dose-only effect, or another doubt; inactive = no such curve, though single readings can be large; an effect the other way counts as inactive or inconclusive.

Cc1cccc(-c2nnc3sc(-c4ccccc4)nn23)c1	Pf growth 96h 2.3µM, HCV inhibitor inconclusive
CC(=O)c1ccc(OCCCC(=O)N2CCN(S(=O)(=O)c3cc(C)ccc3C)CC2)cc1	Pf growth 96h inconclusive, HCV inhibitor inconclusive, Pf growth 48h inconclusive
CC1Cc2cc(S(=O)(=O)N3CCCCC3C)ccc2N1C(=O)C1CCC1 (centres undefined)	Pf growth 96h 10µM, HCV inhibitor inconclusive, Pf growth 48h inconclusive
O=C(Nc1cccc(Cl)c1)C1C2C=CC3(O2)C1C(=O)N(CCN1CCCCC1)C3C(=O)NC1CCCCC1 (centres undefined)	Pf growth 96h 5.2µM, Pf growth 48h inconclusive
CCN1CCN(S(=O)(=O)c2ccc(OC)c(NC(=O)c3ccccc3F)c2)CC1	Pf growth 96h 7.38µM
CCC(=O)c1ccc(N2CCN(C(=O)c3ccc(F)cc3)CC2)c(F)c1	HCV inhibitor inconclusive
[O-]C1=N[N+](=C(c2ccccc2)c2ccccc2)C1	none (no result: Pf growth 96h, Pf growth 48h)
CCOCc1c(C(=O)N2CCN(CCOc3ccc(Cl)cc3)CC2)oc2ccccc12	HCV inhibitor 5.6µM, AMA1-RON2 inh inconclusive, Pf growth 48h inconclusive
COc1ccc(C2/C(=C(\O)c3cc(C)ccc3C)C(=O)C(=O)N2CCN(C)C)cc1OC (centres undefined)	Pf growth 96h inconclusive, AMA1-RON2 inh inconclusive
Cc1cc(C)cc(C(O)c2ncc(-c3ccc(F)cc3)[nH]2)c1 (centres undefined)	none (no result: Pf growth 96h, HCV inhibitor, Pf growth 48h)
S=c1c2c(nc3nc[nH]n13)CCC2	Pf growth 96h 1.65µM, Pf growth 48h 2.08µM
O=C1C([N+](=O)[O-])=C(O)c2cccc3cccc1c23	none (no result: HCV inhibitor, AMA1-RON2 inh)
Cc1cccc(NC(=S)NN(Cc2ccccc2)c2ccccc2)c1C	Pf growth 96h 4.15µM (no result: Pf growth 48h)
COC(=O)C1=C(C)NC(=S)NC1c1ccc(N(CCCl)CCCl)cc1Cl (centres undefined)	HCV inhibitor inconclusive (no result: Pf growth 96h, Pf growth 48h)
CCOC(=O)C1=CC[C@H]2c3c(c4ccccc4n3C)C(=O)C1N2C(=O)OC(C)(C)C	Pf growth 96h inconclusive
O=C(NCCc1c[nH]c2ccccc12)c1ccc(Br)o1	none (no result: Pf growth 96h, Pf growth 48h)
O=C1COc2ccc(S(=O)(=O)N3CCN(c4ccccc4F)CC3)cc2N1	HCV inhibitor inconclusive
Cc1cc2c(cc(C(=O)OC(C(=O)NCC3CCCO3)C(C)C)n2C)o1 (centres undefined)	Pf growth 96h inconclusive, HCV inhibitor inconclusive
CCCNC(=O)c1ccc(N2CCC3(CC2)CC(c2cccc(Br)c2)=NO3)c([N+](=O)[O-])c1	Pf growth 96h 6.57µM, HCV inhibitor inconclusive, Pf growth 48h inconclusive
COc1ccc(S(=O)(=O)N2CCCCC2)cc1NC(=O)c1ccc(N2CCCC2=O)cc1	Pf growth 96h inconclusive, Pf growth 48h 9.3µM
COCC(=O)N1CCC(n2nccc2NC(=O)CCOc2ccccc2)CC1	Pf growth 96h 11.7µM, HCV inhibitor inconclusive
COc1ccc(CCNc2oc(COc3ccccc3Cl)nc2C#N)cc1OC	Pf growth 96h 3.7µM, HCV inhibitor inconclusive, Pf growth 48h 8.28µM
Cc1ccc2[nH]c(=O)c(C(c3nnnn3CC3CCCO3)N3CCCc4ccccc43)cc2c1 (centres undefined)	Pf growth 48h 13µM
CCN1CCCC1CNC(=O)c1cc2cc(F)ccc2[nH]1 (centres undefined)	Pf growth 96h inconclusive, Pf growth 48h inconclusive
Brc1ccc(-c2nc3ncccn3c2NC2CCCCC2)o1	none (no result: Pf growth 48h)
CC(=O)c1c(C)[nH]c(C(=O)Nc2ccc(C)c(S(=O)(=O)Nc3ccc(C)cc3C)c2)c1C	Pf growth 96h inconclusive, HCV inhibitor 25.1µM, Pf growth 48h 13.1µM
O=C(CSc1nc2ccccc2s1)N/N=C/c1ccc(C(=O)O)cc1	none
CSCC[C@@H](C(=O)NCCCCCCCCCCC(=O)N1CCN(C(=O)OC(C)(C)C)CC1)n1cc(CCO)nn1	Pf growth 96h 1.9µM, HCV inhibitor inconclusive, Pf growth 48h 5.2µM
CCN1CCN(C(=O)c2ccc3c(c2)N(Cc2ccccc2)C(=O)c2ccccc2S3(=O)=O)CC1	Pf growth 48h 6.57µM
Cn1c(=O)n(C)c2cc(N3CCCC3)c(NC(=O)c3cccc(F)c3)cc21	Pf growth 96h inconclusive, HCV inhibitor inconclusive
NNC(=O)c1cnn(Cc2ccccc2)c1N	HCV inhibitor inconclusive
CCC(O)CNc1nc(SC)nc2sc3c(c12)CCN(C)C3 (centres undefined)	none (no result: Pf growth 96h, Pf growth 48h)
CCC1CCCCN1S(=O)(=O)c1ccc2c(c1)CCN2C(=O)C1CCC1 (centres undefined)	HCV inhibitor inconclusive, Pf growth 48h 9.3µM (no result: Pf growth 96h)
